Sampled rows, rich in hits. Any-hit rate of the full collection: about 8.1%.
MCF10A rereplic – DNA re-replication induction in MCF 10a cells. Potency, µM (highest dose often 46.1 µM), most hits filed as activators. MCF 10A DNA re-replication, Hoechst nuclear intensity, 48 h. AID 624296. 2.9% of 350,000 active; further: nearly all actives have a fitted effect of over 50% in size
KB-3-1 cytotox – kills parental KB-3-1 adenocarcinoma cells; KB-3-1 viability, CellTiter-Glo ATP luminescence, 72 h; Potency, µM (titrated, usually from 46.1 µM), actives largely listed as cytotoxic; 1.4% of 400,000 active; further: nearly all actives have a fitted effect of over 60% in size
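Cells are dispensed, compounds pinned in, plates held at 37 °C for 72 h, then CellTiter-Glo is added and luminescence read after 10 minutes. Cell line: parental KB-3-1 in phenol-red-free DMEM, 10% FBS.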
ELG1 DNA repair – inhibitors of ELG1-dependent DNA repair in HEK293T cells; HEK293T ELG1-luciferase reporter, luminescence, 16 h; DNA damage induced by 5-fluorouridine; 2.3% of 330,000 active; Potency, µM (titrated, usually from 46.1 µM), hits mostly inhibitors; further: nearly all actives have a fitted effect of over 55% in size
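DMSO vehicle served as the neutral condition. Each well held 2,000 cells given 5-fluorouridine plus compound; after 16 hr at 37 °C/5% CO2, ONE-Glo was added and luciferase measured 30 min later.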
SW480 rereplic – DNA re-replication induction in SW480 cells. SW480 DNA re-replication, Hoechst DNA content imaging, 48 h. Potency, µM (doses to about 46.1 µM), actives largely listed as activators. 1.8% of 340,000 active; further: nearly all actives have a fitted effect of over 55% in size
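Per well, 250 cells were exposed to pinned compound for 48 hr. Nuclear DNA was visualised with Hoechst (40 min, 37 C) and total object intensity recorded by fluorescence scanning.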
KB-V1 cytotox – kills drug-selected multidrug resistant KB-V1 cells | KB-V1 MDR cells viability, CellTiter-Glo, 72 h | Potency, µM (doses to about 46.1 µM), most hits filed as cytotoxic | 3.4% of 400,000 active | AID 1347076; further: nearly all actives have a fitted effect of over 60% in size
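Compound-treated KB-V1 multidrug-resistant cells, 72 h, 37 degrees C; viability by CellTiter-Glo. Fitted qHTS curves give the values.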
Each line names hits and unclear results; the compound was inactive in the other large screens. The call rests on the fitted dose curve; in most records, active means well fitted curve in the direction sought with a large enough effect; inconclusive means small, poorly fitted or top-dose-only effect, or another doubt; inactive means no such curve, though single readings can be large; an effect the other way counts as inactive or inconclusive.

CCCn1c(NC(=O)CCNC(=O)c2ccccc2Cl)nc2ccccc21	ELG1 DNA repair 20.6µM
COc1ccc(-c2oc(NC(=O)CSc3ncn[nH]3)c(C#N)c2-c2ccc(OC)cc2)cc1	MCF10A rereplic 14µM, ELG1 DNA repair inconclusive, SW480 rereplic 35µM
O=C(C[N+]12CN3CN(CN(C3)C1)C2)c1ccc(I)cc1	none (no result: MCF10A rereplic, ELG1 DNA repair, SW480 rereplic)
Cc1cc(C)c2nc(-c3ccccn3)cc(C(=O)NCCc3ccc(S(N)(=O)=O)cc3)c2c1	MCF10A rereplic inconclusive, SW480 rereplic inconclusive
COc1ccc(N2C(N)=NC(N)=NC2(C)C)cc1	MCF10A rereplic inconclusive, KB-3-1 cytotox inconclusive
COc1ccc(-c2noc(CN(C(=O)c3cc(OC)c(OC)cc3OC)C(C)C)n2)cc1	none (no result: MCF10A rereplic, ELG1 DNA repair, SW480 rereplic)
COc1cc2c(cc1NC(=O)COC(=O)[C@@H](NS(=O)(=O)c1cccc(Cl)c1)C(C)C)oc1ccccc12	KB-V1 cytotox 23µM
COc1ccc(NC(C)=O)cc1S(=O)(=O)N1CCc2ccccc21	MCF10A rereplic inconclusive, ELG1 DNA repair inconclusive
Cc1ccc(OCC(=O)Nc2oc(-c3ccccc3)c(-c3ccccc3)c2C#N)cc1	MCF10A rereplic 16µM (no result: ELG1 DNA repair)
O=C(c1cc2c(s1)-c1ccccc1OC2)N1CCN(c2ccc(F)cc2)CC1	none (no result: MCF10A rereplic, ELG1 DNA repair, SW480 rereplic)
CCOc1ccccc1N1CCN(C(=O)c2cc(S(=O)(=O)N3CCCCC3)ccc2C)CC1	ELG1 DNA repair inconclusive
O=C1CN(S(=O)(=O)c2cccc(Cl)c2Cl)c2ccccc2N1	KB-3-1 cytotox inconclusive, ELG1 DNA repair inconclusive
COc1ccc(NC(=O)N2CCCC(c3nc(-c4ccc(C(C)C)cc4)no3)C2)cc1 (configuration not stated)	MCF10A rereplic inconclusive, KB-3-1 cytotox inconclusive, ELG1 DNA repair inconclusive, KB-V1 cytotox 8.2µM
CCC(=O)Nc1nn(CC(C)C)c2nc3ccc(C)cc3cc12	MCF10A rereplic inconclusive, SW480 rereplic 18.4µM
Cc1ccc(S(=O)(=O)N2CCN(c3ccc4nnc(-c5ccccc5)n4n3)CC2)cc1	none
O=C(CN1CCN(c2ccccc2O)CC1)Nc1ccnn1C1CCCC1	ELG1 DNA repair inconclusive
COC(=O)[C@]12CCCCC=C1N(Cc1ccc3c(c1)OCO3)C(=O)[C@H](CC(=O)NCc1cccc(C(F)(F)F)c1)C2	KB-V1 cytotox inconclusive (no result: MCF10A rereplic, ELG1 DNA repair, SW480 rereplic)
COCc1[nH]nc2c1C(c1cc(OC)c(O)c(OC)c1)C(C#N)=C(N)O2 (configuration not stated)	ELG1 DNA repair 18.4µM
Cc1cccn2c(=O)c3cc(C(=O)N4c5ccccc5CC4C)n(C)c3nc12 (configuration not stated)	KB-3-1 cytotox inconclusive, KB-V1 cytotox inconclusive
CCCCCCCCNC(=O)c1cnsn1	SW480 rereplic 0.517µM
O=C(CSc1ccc(F)cc1)N1CCC(c2nc3ccccc3s2)CC1	ELG1 DNA repair inconclusive
CCCc1nc(SCC(=O)Nc2cc(C)on2)c2ccccc2n1	MCF10A rereplic inconclusive, KB-3-1 cytotox inconclusive, ELG1 DNA repair 26µM, SW480 rereplic inconclusive, KB-V1 cytotox inconclusive
COc1ccc([C@H]2CC(=O)C=C(c3ccc(Cl)cc3C)C2)cc1	MCF10A rereplic 18µM, KB-3-1 cytotox inconclusive, SW480 rereplic inconclusive, KB-V1 cytotox inconclusive
CCOc1ccc(/C=C/C(=O)NCCc2ccc(OC)c(OC)c2)cc1	KB-V1 cytotox 16µM
CC(=O)c1ccc(NC(=O)CCSc2nc(-c3ccco3)cc(C(F)(F)F)n2)cc1	none (no result: MCF10A rereplic, ELG1 DNA repair, SW480 rereplic)
COc1ccc(NC(=S)N2CCc3ccccc32)cc1OC	ELG1 DNA repair inconclusive
N#Cc1c(-c2cccnc2)c2c([nH]c1=O)-c1ccccc1OC2	MCF10A rereplic 14.6µM, SW480 rereplic 2.59µM
CCOC(=O)C1=C(C)N(c2ccc(OC)cc2)C(=O)/C1=C\c1cccs1	MCF10A rereplic inconclusive, KB-3-1 cytotox inconclusive, ELG1 DNA repair 21µM
C[C@@H]1CN([C@H](C)CO)C(=O)c2cc(C#C[C@@H](C)O)cnc2O[C@H]1CN(C)C(=O)c1ccc(F)cc1	none (no result: MCF10A rereplic, ELG1 DNA repair, SW480 rereplic)
CCCN1C=CC(=C2C(=O)c3ccccc3C2=O)C=C1	KB-3-1 cytotox inconclusive, ELG1 DNA repair inconclusive, KB-V1 cytotox 2.9µM
COc1ccc(CNC(=O)CCCN2C(=O)CSc3c2c(C)nn3-c2ccccc2)cc1	none (no result: MCF10A rereplic, ELG1 DNA repair, SW480 rereplic)
Cc1cc(NC(=O)CSc2nc(C(C)(C)C)nc3ccccc23)no1	MCF10A rereplic inconclusive, SW480 rereplic inconclusive, KB-V1 cytotox inconclusive
COc1cc(OC)c(NS(=O)(=O)c2ccc3c(c2)NC(=O)CCS3)cc1Cl	KB-3-1 cytotox 18.4µM, KB-V1 cytotox inconclusive (no result: MCF10A rereplic, ELG1 DNA repair, SW480 rereplic)

Screening results as filed in PubChem BioAssay.
